HCMV inh = qHTS Assay for inhibitors of the human cytomegalovirus (HCMV). HFF cells, HCMV-luciferase reporter, 72 h; stronger effect = lower value. actives 4.5% (n = 410,000). activity change, negative = inhibition, % at 57.5 µM. AID 1259415, 2018; in the data active means activity change below about -60%; inconclusive means no clear call, values can overlap the other calls; inactive means above about -39%
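Two compound doses tested in HFFs infected with HCMV-luciferase, MOI 1 PFU/cell, 72 h at 37C. Lysate luminescence read with OneGlo; data normalized against buffer-only and 10uM Salinomycin inhibitor controls.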
FMDV antiviral = High Throughput Screening for Foot and Mouth Disease Virus Antivirals; actives 1.2% (n = 410,000); Potency, µM (top dose mostly 57.9 µM), without a hit: at the highest dose activity change, negative = inhibition, hits mostly inhibitors; FMDV antiviral cell-based qHTS; calls by dose curve; tested in HEK293T cells; further: read-out not given here; potency means the concentration at half of the fitted maximal effect; nearly all actives have a fitted effect of over 45% in size
AmpC inh detg = qHTS Inhibitors of AmpC Beta-Lactamase (assay with detergent). P00811. AmpC hydrolysis of nitrocefin, absorbance 480 nm, 0.01% Triton. Potency, µM (highest dose often 114 µM), for inactives: top-dose activity change, negative = inhibition, actives largely listed as inhibitors. actives 0.041% (n = 370,000). AID 485294, 2010;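 further: potency means the concentration at half of the fitted maximal effect; 0% = no-compound wells and -100% = no-enzyme wells; nearly all actives have a fitted effect of over 25% in size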
Target sequence (P00811 whole entry, looked up): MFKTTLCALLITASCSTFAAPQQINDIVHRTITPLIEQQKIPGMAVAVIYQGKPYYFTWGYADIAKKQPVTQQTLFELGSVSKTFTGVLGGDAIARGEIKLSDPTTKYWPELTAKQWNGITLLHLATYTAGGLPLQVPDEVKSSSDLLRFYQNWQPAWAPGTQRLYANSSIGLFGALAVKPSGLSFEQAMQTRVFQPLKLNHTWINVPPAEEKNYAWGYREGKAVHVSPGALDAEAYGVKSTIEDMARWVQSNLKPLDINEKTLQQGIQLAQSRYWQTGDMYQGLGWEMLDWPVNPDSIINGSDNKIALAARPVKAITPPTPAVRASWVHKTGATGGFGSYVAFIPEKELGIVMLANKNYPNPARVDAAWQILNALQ
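AmpC (5.3 nM in the dispensed reagent) in 20 mM phosphate pH 7.0 with 0.01% (detergent screen) or 0.0001% Triton X-100 was preincubated with compounds for 15 min at room temperature. Nitrocefin was then added from an 800 uM solution, and hydrolysis was followed at 480 nm.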
HCV inh = qHTS Assay for Inhibitors of Hepatitis C Virus (HCV); Huh7.5.1 HCVcc-Cre infection, luciferase reporter, 44 h; Potency, µM (series often up to 41.8 µM), inactives show top-dose activity change, negative = inhibition, usual class: inhibitors; actives 3.4% (n = 340,000); further: potency means the concentration at half of the fitted maximal effect
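HCVcc-Cre virus at an moi near 0.5 was added right after compound to cells cultured 4 h from seeding (1,000 cells/well). Luciferase activity was determined 44 h later, 15 min after substrate addition at RT.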
AmpC no deterg = qHTS Inhibitors of AmpC Beta-Lactamase (assay without detergent); AmpC nitrocefin hydrolysis, absorbance 480 nm, 0.0001% Triton; P00811; actives 0.52% (n = 330,000); Potency, µM (doses to about 57.1 µM), for inactives: at the top dose activity change, negative = inhibition, most hits filed as inhibitors;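 further: potency means the concentration at half of the fitted maximal effect; plate controls were no compound for no effect and no enzyme for full effect; nearly all actives have a fitted effect of over 20% in size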
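AmpC (5.3 nM in the dispensed reagent) in 20 mM phosphate pH 7.0 with 0.01% (detergent screen) or 0.0001% Triton X-100 was preincubated with compounds for 15 min at room temperature. Nitrocefin was then added from an 800 uM solution, and hydrolysis was followed at 480 nm.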
The depositor's hits bear a star; ? = inconclusive; nt = no result shown; [ ] = remark or other dose. Sampled rows, rich in hits. Any-hit rate of the full collection: about 7.3%. Unless noted, the call rests on the fitted dose curve; in most records, active means well fitted curve in the direction sought with a large enough effect; inconclusive means small, poorly fitted or top-dose-only effect, or another doubt; inactive means no such curve, though single readings can be large; an effect the other way counts as inactive or inconclusive. Unless noted, on the % scale 0 is the no-effect control and ±100 the full control effect.

SMILES	HCMV inh	FMDV antiviral	AmpC inh detg	HCV inh	AmpC no deterg
Cc1cc(Br)ccc1SCC(=O)OC/C(O)=C(\C#N)c1nc2ccccc2[nH]1	-84*	-27%	?	7%	-47%
Cc1ccc2nc(CN(C)C(=O)[C@@H](Cc3ccccc3)NC(=O)[C@H]3O[C@@H](n4cnc(C(N)=O)n4)[C@H](O)[C@@H]3O)[nH]c2c1	-16	nt	nt	nt	nt
O=C(c1csc(Nc2ccccc2Cl)n1)N1CCCC1	-93*	46%	-2%	-1%	-8%
COc1ccc(-c2noc(-c3ccccc3C(=O)Nc3cccnc3)n2)cc1	10	?	-2%	10µM*	-12%
CN(C)CCCCOc1ccc(Br)cc1Cl	14	2%	3%	10µM*	21%
O=C(Nc1ccc(S(=O)(=O)N2CCOCC2)cc1)C1CC(=O)N(c2ccc(F)cc2)C1 (stereo unspecified)	-18	16%	10%	-3%	6%
C/C(=N/N=C/c1ccc(N(C)C)cc1)c1ccccc1	-32	10µM*	-8%	-5%	-25%
CC(C)CC(NC(=O)NC(CCC(=O)O)C(=O)O)C(=O)O (stereo unspecified)	nt	-7%	nt	nt	nt
Cc1ccc(S(=O)(=O)N(C)C)cc1NC(=O)c1ccc(OC(F)(F)F)cc1	3	-13%	?	0%	-7%
COc1ccc(CCn2c(N)c(C(=O)NCc3ccco3)c3nc4ccccc4nc32)cc1	-75*	-27%	?	?	-25%
COC(=O)[C@@H](Cc1ccccc1)N(Cc1ccccc1)S(=O)(=O)N(Cc1ccccc1)[C@H](Cc1ccccc1)C(=O)OC	-96*	?	nt	-14%[8.37 µM]	-21%
Cc1ccc(C(C)C)c(OCC(=O)Nc2cccc(NC(=O)c3ccco3)c2)c1	-18	-29%	-5%	nt	nt
COCCOc1nc2c(c(=O)n(C)c(=O)n2C)n1Cc1cccc(OC)c1	?	?	1%	11µM*	26%
O=C(Nc1ccc2nc(-c3ccco3)c(-c3ccco3)nc2c1)NC1CC1	nt	24%	-7%	?	-35%
COc1ccc2cc(-c3nc4ccc(C(=O)O)cc4[nH]3)c(=O)oc2c1	-16	1µM*	-1%	nt	nt
CCOc1ccc(-n2c(C)cc(/C=N\NC(=O)CC(=O)NC3CCCCC3)c2C)cc1	-81*	-29%	-8%	-11%	33%
C/C=C/c1ccc(OCC(O)CN(C)Cc2ccc(SC)cc2)c(OC)c1 (stereo unspecified)	-102*	-11%	1%	-21%	149%
Cc1nnc(NC(=O)CSc2ncnc3c2cnn3-c2ccccc2C)s1	-6	nt	-10%	0%	-17%
Cc1c(-c2cccc(NC(=O)c3ccco3)c2)nc2ncccn12	-76*	-2%	5%	?	-27%
CS(=O)(=O)c1nc(-c2ccc(F)cc2)cc(C(F)(F)F)n1	-99*	28µM*	6%	6.3µM*	0%
O=C(N/C(=C/c1ccc(Cl)cc1)C(=O)N1CCOCC1)c1ccccc1	-78*	15%	-1%	33%	27%
Cc1[nH]nc2c1C(c1cn[nH]c1-c1ccc(F)cc1)C(C#N)=C(N)O2 (stereo unspecified)	11	22µM*	?	-7%	-34%
CC1(CSc2ccccc2)CC(=O)N1 (stereo unspecified)	-79*	-4%	nt	nt	nt
CSCc1nc2sc(C(=O)Nc3nc(C)cs3)c(C)c2c(=O)[nH]1	44	41%	-3%	11µM*	46%
CC1(C(=O)NS(=O)(=O)Cc2ccccc2)CCN1C(=O)Cc1cc(F)ccc1F (stereo unspecified)	21	-11%	nt	nt	nt
SMILES	HCMV inh	FMDV antiviral	AmpC inh detg	HCV inh	AmpC no deterg
Cc1cc(NCc2ccccn2)n2ncc(-c3ccc(Cl)cc3)c2n1	-38	21%	13%	?	15%
Cc1ccc(-c2nnc(SCc3nc4ccccc4[nH]3)n2Cc2ccco2)cc1	-17	5%	-4%	-23%	-21%
O=C(O)c1ccccc1OCc1nc2ccccc2s1	65	0%	-4%	-1%	-36%
CC(C)NC(=O)c1nnc2n1CCN(Cc1ccc(Cl)c(F)c1)C2	-1	nt	nt	nt	nt
O=C(CS(=O)(=O)c1cccc2nsnc12)NCc1ccc(Cl)cc1	-19	-16%	-8%	nt	nt
O=S(=O)(Nc1ccc(Cc2ccncc2)cc1)c1ccc(Br)cc1	-63*	-13%	-4%	10µM*	-50%
C=CCOC(=O)c1ccc(N2CCN(c3ccccc3)CC2)nc1	-36	-7%	0%	12%	-31%
O=C(Nc1ccc(Oc2ccccc2)nc1)C1CCN(Cc2cccc(F)c2)CC1	-69*	?	?	nt	14%
Cc1oc(-c2ccccc2)cc1C(=O)NCc1ccncc1	15	-26%	4%	-16%	20%
Cc1cc(Cl)ccc1Oc1ccccc1C(=O)CC#N	-39	-6%	10%	4%	4µM*
C[n+]1c2n(c3ccccc31)N=C(c1ccc(Cl)cc1)CS2	-96*	?	-2%	?	-15%
CN(C)c1ccc(-c2cc(Nc3ccc(F)cc3)ncn2)cc1	nt	-7%	nt	nt	nt
CC(O)C(C(=O)OCc1ccc([N+](=O)[O-])cc1)N1C(=O)c2ccccc2C1=O (stereo unspecified)	4	-2%	79µM*	2%	-10%
COc1ccc(Cl)cc1NC(=O)Cn1c(=O)oc2ccccc21	-15	-9%	-6%	1%	-19%
Cc1cc(C(=O)NC2CCCc3c2cnn3-c2cccc(C)c2C)n(C)n1 (stereo unspecified)	-40	?	-2%	0.32µM*	94%
COc1ccc(-c2csc(C(C)(O)c3cccnc3)n2)cc1 (stereo unspecified)	-69*	0%	nt	nt	nt
c1ccc(Cc2nnc3n2CCN(Cc2cnc(-c4ccccc4)s2)CC3)cc1	nt	-19%	nt	nt	nt
O=S(=O)(Nc1ccc(Cc2ccncc2)cc1)c1ccc(Br)s1	?	17%	2%	-24%	-39%
COc1ccc(NC(=O)CSc2nc3ccccc3nc2N2CCCCC2)cc1	-17	-27%	-6%	-24%	-29%
O=C(N/N=C/C1=C(N2CCOCC2)C(=C\c2ccccc2)/CC1)Nc1ccccc1	-71*	-1%	1%	?	-23%
C[C@@H]1CN([C@@H](C)CO)C(=O)c2cc(NS(=O)(=O)c3ccc(Cl)cc3)ccc2O[C@H]1CN(C)Cc1ccncc1	-5	3%	nt	31%	141%
O=C(CNC(=O)c1ccccc1)N/N=C/c1ccc([N+](=O)[O-])s1	?	5%	-14%	?	-27%
COc1cccc(C2(CC(=O)N3CCCOc4c(cccc4OC)C3)CC(=O)N(C)C2=O)c1 (stereo unspecified)	nt	1%	nt	nt	nt
CC(=O)c1ccc2c3c(cc(C)c2c1)CCCC3	-66*	24%	nt	11µM*	nt
Cc1ccc(N=c2ssnc2Cl)cc1	-20	-17%	-22%	10%	-53%
O=C(c1cc(=O)[nH]c2ccccc12)N(Cc1nnc(-c2ccccc2Cl)o1)C1CC1	-5	-15%	-16%	6%	-5%

Assay outcomes deposited in PubChem by National Center for Advancing Translational Sciences (NCATS).
